# Data published in publication PMC5540273 (PLoS ONE, 2017).
# Read-outs that look alike come from different tables or passages of the source.
# Experiments:
# [1] = tested on: TAOK2; conditions: concentration: 1 μM, replicates: in singlicate; n = 1
# [2] = tested on: TAOK3; conditions: concentration: 1 μM, replicates: in singlicate; n = 1
# [3] = tested on: TBK1; conditions: concentration: 1 μM, replicates: in singlicate; n = 1
# [4] = tested on: TEC; conditions: concentration: 1 μM, replicates: in singlicate; n = 1
# [5] = tested on: TESK1; conditions: concentration: 1 μM, replicates: in singlicate; n = 1
# [6] = tested on: TGFBR1; conditions: n = 1
# [7] = tested on: TGFBR2; conditions: concentration: 1 μM, replicates: in singlicate; n = 1
# [8] = tested on: TIE1; conditions: concentration: 1 μM, replicates: in singlicate; n = 1
# [9] = tested on: T1, TIE2; conditions: concentration: 1 μM, replicates: in singlicate; n = 1
# T1 construct: gene TEK
# [10] = tested on: TLK1; conditions: concentration: 1 μM, replicates: in singlicate; n = 1
# [11] = tested on: TLK2; conditions: concentration: 1 μM, replicates: in singlicate; n = 1
# [12] = tested on: TNIK; conditions: concentration: 1 μM, replicates: in singlicate; n = 1
# [13] = tested on: TNK1; conditions: concentration: 1 μM, replicates: in singlicate; n = 1
# [14] = tested on: TNK2; conditions: concentration: 1 μM, replicates: in singlicate; n = 1
# [15] = tested on: TNNI3K; conditions: concentration: 1 μM, replicates: in singlicate; n = 1
# [16] = tested on: T2, TRKA; conditions: concentration: 1 μM, replicates: in singlicate; n = 1
# T2 construct: gene NTRK1
# [17] = tested on: TRKB; conditions: concentration: 1 μM, replicates: in singlicate; n = 1
# [18] = tested on: T3, TRKC; conditions: concentration: 1 μM, replicates: in singlicate; n = 1
# T3 construct: gene NTRK3
# [19] = tested on: TRPM6; conditions: concentration: 1 μM, replicates: in singlicate; n = 1
# [20] = tested on: TSSK1B; conditions: concentration: 1 μM, replicates: in singlicate; n = 1
# [21] = concentration: 1 μM, replicates: in singlicate
# 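Note: KINOMEscan kinase panel screen.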
smiles,measurement,setting,value
O=C(NCCCN1CCOCC1)c1cccc(Nc2nccc(Nc3ccc(Oc4ccccc4)cc3)n2)c1 [GW663929],%Inh,[1],0%
same,%Inh,[2],0%
same,%Inh,[3],26%
same,%Inh,[4],70%
same,%Inh,[5],0%
same,%Inh,[6]; [21],0%
same,%Inh,[7],7%
same,%Inh,[8],11%
same,%Inh,[9],0%
same,%Inh,[10],18%
same,%Inh,[11],21%
same,%Inh,[12],3%
same,%Inh,[13],66%
same,%Inh,[14],19%
same,%Inh,[15],74%
same,%Inh,[16],8%
same,%Inh,[17],0%
same,%Inh,[18],0%
same,%Inh,[19],52%
same,%Inh,[20],0%
Cc1c(Cn2c(C)nn3c(=O)cc(N4CCOC(C)C4)nc23)cccc1C(F)(F)F (centres unmarked) [GSK2344444],%Inh,[1],0%
same,%Inh,[2],0%
same,%Inh,[3],0%
same,%Inh,[4],0%
same,%Inh,[5],0%
same,%Inh,[6]; [21],0%
same,%Inh,[7],0%
same,%Inh,[8],7%
same,%Inh,[9],0%
same,%Inh,[10],0%
same,%Inh,[11],0%
same,%Inh,[12],0%
same,%Inh,[13],9%
same,%Inh,[14],7%
same,%Inh,[15],0%
same,%Inh,[16],0%
same,%Inh,[17],0%
same,%Inh,[18],0%
same,%Inh,[19],6%
same,%Inh,[20],17%
Cc1cn2c(=O)cc(N3CCOCC3)nc2n1Cc1cccc(Cl)c1Cl [GSK2334006],%Inh,[1],0%
same,%Inh,[2],0%
same,%Inh,[3],0%
same,%Inh,[4],12%
same,%Inh,[5],17%
same,%Inh,[6]; [21],15%
same,%Inh,[7],0%
same,%Inh,[8],50%
same,%Inh,[9],19%
same,%Inh,[10],17%
same,%Inh,[11],0%
same,%Inh,[12],0%
same,%Inh,[13],0%
same,%Inh,[14],12%
same,%Inh,[15],0%
same,%Inh,[16],17%
same,%Inh,[17],0%
same,%Inh,[18],0%
same,%Inh,[19],0%
same,%Inh,[20],29%
Cc1ccc(NC(=O)c2ccnc(N3CCN(C)CC3)c2)cc1-c1ccc(C(=O)NCC2CC2)cc1 [GW775604],%Inh,[1],13%
same,%Inh,[2],0%
same,%Inh,[3],13%
same,%Inh,[4],0%
same,%Inh,[5],0%
same,%Inh,[6]; [21],25%
same,%Inh,[7],0%
same,%Inh,[8],2%
same,%Inh,[9],0%
same,%Inh,[10],0%
same,%Inh,[11],0%
same,%Inh,[12],0%
same,%Inh,[13],34%
same,%Inh,[14],0%
same,%Inh,[15],0%
same,%Inh,[16],0%
same,%Inh,[17],0%
same,%Inh,[18],0%
same,%Inh,[19],0%
same,%Inh,[20],0%
Cc1cccc(-c2nc(-c3ccc(S(C)(=O)=O)cc3)sc2-c2ccncc2)c1,%Inh,[1],0%
same,%Inh,[2],0%
same,%Inh,[3],0%
same,%Inh,[4],26%
same,%Inh,[5],0%
same,%Inh,[6]; [21],16%
same,%Inh,[7],0%
same,%Inh,[8],0%
same,%Inh,[9],0%
same,%Inh,[10],13%
same,%Inh,[11],13%
same,%Inh,[12],36%
same,%Inh,[13],0%
same,%Inh,[14],0%
same,%Inh,[15],0%
same,%Inh,[16],6%
same,%Inh,[17],0%
same,%Inh,[18],0%
same,%Inh,[19],9%
same,%Inh,[20],0%
O=c1cc(N2CCOCC2)nc2n(Cc3cccc(Cl)c3Cl)c(C3CC3)nn12 [GSK2358994],%Inh,[1],0%
same,%Inh,[2],0%
same,%Inh,[3],26%
same,%Inh,[4],13%
same,%Inh,[5],14%
same,%Inh,[6]; [21],0%
same,%Inh,[7],10%
same,%Inh,[8],0%
same,%Inh,[9],0%
same,%Inh,[10],25%
same,%Inh,[11],0%
same,%Inh,[12],10%
same,%Inh,[13],0%
same,%Inh,[14],5%
same,%Inh,[15],0%
same,%Inh,[16],1%
same,%Inh,[17],0%
same,%Inh,[18],0%
same,%Inh,[19],0%
same,%Inh,[20],0%
CCc1nc(-c2cccc(C)c2)c(-c2ccnc(NCc3ccccc3)c2)s1,%Inh,[1],0%
same,%Inh,[2],0%
same,%Inh,[3],13%
same,%Inh,[4],9%
same,%Inh,[5],0%
same,%Inh,[6]; [21],2%
same,%Inh,[7],0%
same,%Inh,[8],13%
same,%Inh,[9],0%
same,%Inh,[10],22%
same,%Inh,[11],0%
same,%Inh,[12],24%
same,%Inh,[13],0%
same,%Inh,[14],0%
same,%Inh,[15],0%
same,%Inh,[16],0%
same,%Inh,[17],0%
same,%Inh,[18],0%
same,%Inh,[19],0%
same,%Inh,[20],22%
COc1ccc(Nc2ncc(C#N)c(Nc3ccccc3C(N)=O)n2)cc1N1CCN(C)CC1.Cl [GSK1558669],%Inh,[1],51%
same,%Inh,[2],91.3%
same,%Inh,[3],99.5%
same,%Inh,[4],93.5%
same,%Inh,[5],67%
same,%Inh,[6]; [21],46%
same,%Inh,[7],27%
same,%Inh,[8],98.5%
same,%Inh,[9],97.2%
same,%Inh,[10],96.2%
same,%Inh,[11],99.6%
same,%Inh,[12],99.3%
same,%Inh,[13],100%
same,%Inh,[14],94.8%
same,%Inh,[15],82%
same,%Inh,[16],100%
same,%Inh,[17],94.8%
same,%Inh,[18],94.6%
same,%Inh,[19],46%
same,%Inh,[20],89%
c1ccc(-c2n[nH]cc2-c2ccnc3ccccc23)nc1 [GW271431],%Inh,[1],0%
same,%Inh,[2],0%
same,%Inh,[3],12%
same,%Inh,[4],0%
same,%Inh,[5],20%
same,%Inh,[6]; 1 µM,90.1%
same,%Inh,[7],72%
same,%Inh,[8],3%
same,%Inh,[9],0%
same,%Inh,[10],2%
same,%Inh,[11],0%
same,%Inh,[12],32%
same,%Inh,[13],10%
same,%Inh,[14],19%
same,%Inh,[15],12%
same,%Inh,[16],35%
same,%Inh,[17],0%
same,%Inh,[18],0%
same,%Inh,[19],29%
same,%Inh,[20],11%
[2H]C([2H])(c1cccc(C(F)(F)F)c1C)n1ccn2c(=O)nc(N3CCOCC3)cc12 [GSK2336394],%Inh,[1],0%
same,%Inh,[2],0%
same,%Inh,[3],10%
same,%Inh,[4],0%
same,%Inh,[5],26%
same,%Inh,[6]; [21],5%
same,%Inh,[7],32%
same,%Inh,[8],11%
same,%Inh,[9],0%
same,%Inh,[10],0%
same,%Inh,[11],0%
same,%Inh,[12],0%
same,%Inh,[13],4%
same,%Inh,[14],7%
same,%Inh,[15],0%
same,%Inh,[16],0%
same,%Inh,[17],0%
same,%Inh,[18],0%
same,%Inh,[19],53%
same,%Inh,[20],0%
